The results in this text go back to PubChem BioAssay AID720553 (National Center for Advancing Translational Sciences (NCATS), 2013).

The whole screen tested about 340,000 compounds, of which about 3,300 (0.97%) were called active.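 The calls were made as follows: active = maximum activity change below -70%; inconclusive = maximum activity change from -70% to -50%; inactive = maximum activity change above -50%.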 Shown is part of a subset that was picked to be rich in actives.
% is scaled to controls: 0 for no effect and ±100 for the full control effect.

The assay concerns Potassium voltage-gated channel subfamily H member 2, brain isoform KCNH2 3.1 (human). The assay can be described thus: qHTS for Inhibitors of KCHN2 3.1: Mutant qHTS. To be noted: U2OS KCNH2 3.1, thallium flux FluxOr; hits give low values. The method in brief: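 Thallium flux via FluxOr fluorescence (Red40 quencher, 45 min loading) in U2OS cells virally expressing the KCNH2 3.1 isoform (1.77 x 10^8 /mL virus, overnight at 37 C). Rate constants from 2-min kinetic reads post-stimulation, normalised to positive and negative controls.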
(qHTS replaces the single test concentration by a dilution series.)
Consider `COc1ccc(SC[C@H](Cc2ccccc2)N2CCN(CCc3ccccc3)CCC2=O)cc1`, for which the activity change was -105% (active). As to `O=C(Nc1ccc(C(=O)O)cc1)/C(=C/c1ccc([N+](=O)[O-])cc1)NC(=O)c1ccccc1`, the activity change is 0.484% (inactive). The figure for `CCOC(=O)c1cccc(NS(=O)(=O)c2c(C(=O)N3CCCCCC3)c(C)n(C)c2C)c1` is 0.277% (inactive); for `Cc1nc(N2CCOCC2)c2c(C)c(C(=O)Nc3ccc(C(F)(F)F)cc3)sc2n1` it is -41.2% (inactive); for `COc1ccc(-c2nc(N)ncc2-c2ccc(Cl)cc2)c(O)c1` it is -191% (active).

For `N#Cc1cccc(NC(=O)CN2CCCCCC2)c1`, the activity change is 13.8% (inactive). Consider `Fc1ccccc1/C=N/Nc1cc(N2CCCCC2)ncn1`, for which the activity change is 11.8% (inactive). As for `COC(=O)N(C)C[C@@H]1OCc2cnnn2CCCC(=O)N([C@@H](C)CO)C[C@@H]1C`, the activity change is 5.22% (inactive). As for `CCOC(=O)CSc1nc2c(c(=O)n(Cc3ccccc3Cl)c(=O)n2C)n1C`, the activity change was -10.8% (inactive). `COc1ccc(C(CNC(=O)CSc2ccccc2)N2CCOCC2)cc1` (stereo unspecified): the activity change was 1.87% (inactive). Regarding `Cc1ccc(C(=O)N2CCCc3ccccc32)c(Cl)c1`, the activity change was 1.37% (inactive). As for `COc1ccc(C(=O)OCC(=O)Nc2cc(C)on2)cc1F`, the activity change is -0.754% (inactive). For the compound `CCOc1ccc(NC(=O)CN2CCN(CC(=O)Nc3ccc(OC)cc3)CC2)cc1`, the activity change was -89.9% (active). On to `COC(=O)c1ccc(N2CCOCC2)c(NC(=O)c2ccc(Br)o2)c1`, for which the activity change was -2.48% (inactive). Consider `O=C1c2ccccc2C(=O)c2c1cccc2N1CCN(Cc2ccccc2)CC1`, for which the activity change was -89.4% (active).

`Cc1sc2nc(CC(N)=O)[nH]c(=O)c2c1-c1ccccc1`: the activity change was 4% (inactive). As to `Cc1cccc(N(CC(=O)N2CCCC2)S(C)(=O)=O)c1C`, the activity change is -8.33% (inactive). `CCN(CC)C(=O)C1=C(C)N(Cc2ccc(F)cc2)C(=O)C(CC(=O)NCc2cccc3ccccc23)C1` (stereo unspecified): the activity change was 10.8% (inactive). Regarding `CN1OC[C@@H]2CN[C@H](c3ccc(-c4ccccc4)cc3)C[C@@H]21`, the activity change was -8.66% (inactive). For the compound `Nc1nonc1-n1nnc(C(=O)N/N=C\c2ccncc2)c1CN1CCCCC1`, the activity change is -0.869% (inactive).

For the compound `COc1ccc(N)cc1NC(=O)CN1CCOCC1`, the activity change was 1.24% (inactive). The figure for `Cc1noc(/C=C/c2ccco2)c1S(=O)(=O)N1CCC(C(=O)N2CCc3ccccc32)CC1` is -11.8% (inactive); for `O=C(COc1ccc2c3c(c(=O)oc2c1)CCCC3)NCC(O)c1ccccc1` (stereo unspecified) it is 10.4% (inactive); for `CCOCCCN(C)C1CCN(C(=O)c2oc3ccccc3c2NC(=O)Cc2cccc([N+](=O)[O-])c2)CC1` it is -104% (active). `CCc1cccc(CC)c1N1C(=O)CC(Sc2ccccc2N)C1=O` (stereo unspecified): the activity change was -2.21% (inactive).

For the compound `C/C(=C\c1ccco1)CN1CCC(N2CCC(C(=O)N3CCOCC3)CC2)CC1`, the activity change was -81.6% (active).

On to `C/C=C(\C)C(=O)NCCN1C2=NC[C@H](Cc3ccc(O)cc3)N2C[C@@H]1Cc1ccc(OC)cc1`, for which the activity change was -104% (active). With `O=C(Nc1ccc2c(c1)[C@@H]1C[C@@H](CC(=O)N3CCCCC3)O[C@@H](CO)[C@@H]1O2)NC1CCCCC1`, the activity change is 7.85% (inactive). Consider `O=C(COc1ccc(S(=O)(=O)N2CCCC2)cc1[N+](=O)[O-])N1CCCCC1`, for which the activity change is -5.01% (inactive).

Regarding `COc1cccc(CNC(=O)CCC2CCCN(Cc3ccc(OC(F)F)cc3)C2)c1` (stereo unspecified), the activity change is -93.7% (active). Consider `O=C(Nc1ccc2c(c1)nc1n2CCCCC1)c1cc(S(=O)(=O)N2CCOCC2)ccc1Cl`, for which the activity change was -83.4% (active).

`CCN=C1S/C(=C\c2cc(Br)ccc2OCC(=O)OCC)C(=O)N1CC`: the activity change was -71.6% (active). The figure for `CCCCCCn1c(=O)n2n(c1=O)C[C@]1(OC(=O)NCc3ccc(OC)c(OC)c3)CN(S(=O)(=O)c3ccc(C)cc3)C[C@]1(O)C2` is -6.76% (inactive); for `C[C@H]1CN([C@@H](C)CO)C(=O)c2cc(-c3cccc(F)c3)cnc2O[C@@H]1CN(C)S(C)(=O)=O` it is 8.27% (inactive). For the compound `CCOc1cc(/C=N/NC(=O)CN2CCCCC2)ccc1O`, the activity change was 1.68% (inactive). Take `O=C(CSc1nnc(-c2cnccn2)n1Cc1ccco1)c1ccc(Cl)c(Cl)c1`: the activity change is -196% (active). Next, `Cc1csc(SCC(=O)Nc2ccc(C)c(S(=O)(=O)N(C)C)c2)n1`: -4.71% (inactive). With `C[C@@H]1CN([C@@H](C)CO)C(=O)CCCn2nncc2CO[C@@H]1CN(C)S(=O)(=O)c1ccc(-c2ccccc2)cc1`, the activity change is 8.36% (inactive). As to `O=C1C=C(c2cccc(Cl)c2)C[C@@H](c2ccc(F)cc2)C1`, the activity change is 2.02% (inactive). On to `CN1CCN(C2Cc3ccc(Cl)cc3Sc3ccc(F)cc32)CC1` (stereo unspecified), for which the activity change is -75.9% (active). Next, `CCCCCCN1C[C@@H](O)[C@H](n2cc(COC(=O)c3ccccc3)nn2)C[C@@H]1c1ccc(Cl)cc1`: -8% (inactive); `O=S(=O)(Nc1ccccc1Br)c1cccs1`: 8.03% (inactive). For the compound `COC(=O)c1c(NC(=O)c2ccccc2F)sc2c1C(C(=O)OC)CC2` (stereo unspecified), the activity change was -2.07% (inactive). Next, `CC(Sc1nnc(CNC(=O)c2ccccc2F)n1C)C(=O)Nc1nccs1` (stereo unspecified): -211% (active); `Cc1ccc(C(=O)N[C@H](C(=O)N2CCN(c3ncccn3)CC2)C(C)C)cc1`: 5.87% (inactive). For the compound `Cc1ccc(C(=O)NNC(=O)c2cc3cc4ccccc4nc3s2)cc1`, the activity change was -14.6% (inactive). The figure for `COc1ccc(Nc2ccc3ccccc3c2)cc1` is -0.36% (inactive); for `O=C(COC(=O)Cc1ccc(Cl)cc1Cl)NCc1ccco1` it is -13.7% (inactive). In the case of `CCCCCC(=O)N1C[C@H](O)[C@@H](n2cc(COC(=O)c3ccccc3)nn2)C[C@@H]1c1ccc(C)cc1`, the activity change is -34.6% (inactive). In the case of `CC(OC(=O)c1cccnc1Cl)C(=O)NC1CCCCC1` (stereo unspecified), the activity change is 22.3% (inactive). Consider `O=C(c1ccc(OC2CCN(C/C=C/c3ccc(F)cc3)CC2)cc1)N1CCCCC1`, for which the activity change is -73.2% (active).

As to `CC(Oc1ccc(Cl)cc1)C(=O)Nc1ncccn1` (stereo unspecified), the activity change is 5.84% (inactive). As for `NC1=NC[C@@H](Cc2ccc(O)cc2)N1CC1CCCCC1`, the activity change was 19% (inactive). Take `CCCCN1C(=O)C(CC(=O)NC(c2ccccc2)c2ccccc2)CC(C(=O)N2CCOCC2)=C1C` (stereo unspecified): the activity change is -3.63% (inactive). As for `CCOc1ccc(S(=O)(=O)N2CCC(c3ccccc3)CC2)cc1C(=O)O`, the activity change was -0.0458% (inactive).

For the compound `CC1=C(C(=O)N2CCOCC2)CC(CC(=O)NCCN2CCOCC2)C(=O)N1CCC1=CCCCC1` (stereo unspecified), the activity change was 16% (inactive).

For the compound `COc1cccc(C(=O)N2CCCC(CCC(=O)NCc3ccc(F)c(F)c3)C2)c1` (stereo unspecified), the activity change was -33.7% (inactive). Regarding `O=C(Nc1ccc(N2CCOCC2)c(Cl)c1)c1ccc(S(=O)(=O)N2CCOCC2)cc1`, the activity change is -3.05% (inactive). In the case of `COc1cccc(NC(=O)CN(C)C(C)C(=O)Nc2ccc(C#N)cc2)c1` (stereo unspecified), the activity change was 3.52% (inactive). Consider `CSc1ncccc1C(=O)N1CCCC(Nc2ccc(F)c(F)c2)C1` (stereo unspecified), for which the activity change was -0.997% (inactive). Turning to `CCCCN(C(C)=O)c1ccc2c(c1)C1CC2CCN1Cc1ccccc1` (stereo unspecified), the activity change was 0.966% (inactive). Consider `CCOC(=O)c1[nH]ncc1CN1CCCC(C(=O)c2ccc(OC)cc2C)C1` (stereo unspecified), for which the activity change was -6.21% (inactive). Next, `C[C@@H]1CN([C@@H](C)CO)C(=O)c2cc(Br)cnc2O[C@H]1CN(C)Cc1ccc(-c2ccccc2)cc1`: -85.7% (active). Take `C[C@H]1CN([C@@H](C)CO)C(=O)CCCn2cc(nn2)CO[C@@H]1CN(C)S(=O)(=O)c1ccccc1C#N`: the activity change was -13.5% (inactive). For `COc1cccc(NC(=S)N(CCc2c(C)[nH]c3ccccc23)Cc2ccco2)c1`, the activity change is -11% (inactive). With `Cn1c(SCC(=O)N2CCCc3ccccc32)nc2ccccc2c1=O`, the activity change was -2.54% (inactive).

Regarding `Cc1cc(/C=C2/SC(=O)N(CC(=O)OC(C)C)C2=O)c(C)n1C`, the activity change is -7.88% (inactive). As to `C#CCN(C[C@H]1[C@H](OC(=O)NC2CCCC2)[C@H](OC(=O)NC2CCCC2)C[C@H]2C(=O)N(c3ccccc3)C(=O)[C@@H]12)S(=O)(=O)c1ccc(C)cc1`, the activity change was -1.45% (inactive). For the compound `O=C(Nc1ccncc1)c1ccccc1[N+](=O)[O-]`, the activity change was 8.15% (inactive).

Take `C[C@@H]1CN([C@@H](C)CO)C(=O)CCCn2cc(nn2)CO[C@H]1CN(C)S(=O)(=O)c1ccc(-n2cccn2)cc1`: the activity change was 7.17% (inactive).

Regarding `COc1ccc(NC(=O)c2sc3nc(C)nc(N4CCN(c5ccccn5)CC4)c3c2C)c(OC)c1`, the activity change is -30.8% (inactive). On to `CN(CCN1CCOCC1)Cc1nc(-c2ccc3c(c2)OCO3)no1`, for which the activity change was 3.94% (inactive). As to `O=C(COC(=O)c1ccc(S(=O)(=O)N2CCCCCC2)cc1)Nc1ccccc1C(F)(F)F`, the activity change is -2.65% (inactive). The figure for `COc1cccc(CNC(=O)CCC2CCCN(C(=O)c3ccoc3C)C2)c1` (stereo unspecified) is -8.72% (inactive); for `C[C@H]1CN([C@@H](C)CO)C(=O)CCCn2cc(nn2)CO[C@@H]1CN(C)S(=O)(=O)c1cccc(C#N)c1` it is -14.5% (inactive). `O=Nc1c(O)cc(O)c2ccccc12`: the activity change was 4.37% (inactive).

For the compound `COc1ccc(S(=O)(=O)N(C)C[C@H]2OCc3cnnn3CCCC(=O)N([C@H](C)CO)C[C@H]2C)cc1`, the activity change was 11.2% (inactive). Turning to `Cc1noc(/C=C/c2ccco2)c1S(=O)(=O)N1CCC(C(=O)Nc2ccc(Cl)cn2)CC1`, the activity change is -73.5% (active). Next, `Cc1ccc(OCc2n[nH]c(=S)n2-c2ccccc2)cc1`: -4.15% (inactive); `CCc1ccc(S(=O)(=O)Nc2cc3c(cc2N2CCCCC2)n(C)c(=O)c(=O)n3C)cc1`: -8.37% (inactive); `O=S(=O)(c1cccs1)N1CCN(CCOc2ccccc2)CC1`: -99.6% (active). Turning to `Cc1ccc(CCNC(=O)CN2C(=O)CSc3ccc(S(=O)(=O)N4CCOCC4)cc32)cc1`, the activity change is 4.19% (inactive).

`O=[N+]([O-])c1ccc(C(S(=O)(=O)Cc2ccccc2)S(=O)(=O)Cc2ccccc2)cc1`: the activity change is -21.9% (inactive). On to `CCOc1ccc(CC(=O)NC2CCN(Cc3ccccc3)CC2)cc1`, for which the activity change is 19.9% (inactive). The figure for `CCc1ccc(NC(=O)CN2CCC(C(=O)c3ccc(OC)cc3)CC2)cc1` is -75.5% (active). With `COc1cc(C(=O)N2CCN(C/C=C/c3ccccc3)CC2)cc(OC)c1C`, the activity change is -2.35% (inactive).
